High-throughput results: PubChem, National Center for Advancing Translational Sciences (NCATS)
Shown are actives, neighbours in structure and some others; about 0.43% of the full set was active somewhere.
aGlu spleen mod: inhibitors or activators of human alpha-glucosidase in spleen homogenate. P10253. human spleen homogenate, 4-MU-alpha-glucoside fluorescence. Potency, µM (doses to about 79.9 µM), for the others: at the highest dose activity change, negative = inhibition, hits mostly inhibitors. 0.006% of 240,000 active;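 further: potency means the concentration at half of the fitted maximal effect; 0% = enzyme with vehicle and -100% = no enzyme basal signal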
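Enzyme source: human spleen homogenate, 1 ug/well. Buffer 50 mM citric acid/K phosphate pH 5.0, 0.01% Tween-20. 4-MU-alpha-glucoside 1 mM; 37 C x 40 min; NaOH/glycine stop; fluorescence.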
GAA glycogen: GAA glycogen-cleavage inhibition or activation; P10253; recombinant GAA, glycogen substrate, Amplex Red glucose oxidase fluorescence; Potency, µM (highest dose often 76.4 µM), for the others: at the top dose activity change, negative = inhibition, usual class: inhibitors; 0.38% of 300,000 active; AID 2100;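 further: potency means the concentration at half of the fitted maximal effect; 0% = full enzyme reaction and -100% = no-enzyme basal signal; the screen sought inhibitors and activators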
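Recombinant enzyme (4 nM final) with compounds titrated up to 77 uM and bovine liver glycogen (30 ug) in citrate pH 5.0, 0.01% Tween-20, 37 C 40 min. Released glucose detected by Amplex Red/glucose oxidase (Ex 573/Em 610); AC50 from Hill fits.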
aGal spleen mod: inhibits or activates alpha-galactosidase in human spleen homogenate | P06280 | human spleen homogenate, 4MU-alpha-Gal fluorescence, 40 min | Potency, µM (top dose mostly 80 µM), inactives show at the highest dose activity change, negative = inhibition, usual class: inhibitors | 0.008% of 240,000 active;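 further: potency means the concentration at half of the fitted maximal effect; 0% = enzyme with vehicle and -100% = no enzyme basal signal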
Target sequence (P06280 32-429 limits assumed): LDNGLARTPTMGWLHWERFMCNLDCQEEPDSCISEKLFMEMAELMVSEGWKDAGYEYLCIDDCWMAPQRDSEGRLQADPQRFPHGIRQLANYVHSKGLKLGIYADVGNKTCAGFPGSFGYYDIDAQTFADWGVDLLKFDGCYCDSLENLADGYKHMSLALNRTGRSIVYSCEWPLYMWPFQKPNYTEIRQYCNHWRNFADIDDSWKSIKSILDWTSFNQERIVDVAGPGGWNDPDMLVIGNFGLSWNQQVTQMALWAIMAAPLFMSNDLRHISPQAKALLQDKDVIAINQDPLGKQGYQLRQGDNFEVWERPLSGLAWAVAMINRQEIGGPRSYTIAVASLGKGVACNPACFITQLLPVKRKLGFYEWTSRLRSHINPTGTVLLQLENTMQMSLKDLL
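qHTS titration in buffer at pH 5.0. Alpha-galactosidase activity in spleen homogenate was measured via 4-methylumbelliferone release from 1 mM fluorogenic substrate after 40 min at 37C and a pH 10 stop. AC50 came from Hill fits of control-normalized data.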
N370S GC mod: inhibits or activates N370S mutant glucocerebrosidase; P04062; N370S GC spleen homogenate, 4MU-glucoside fluorescence; Potency, µM (top dose mostly 59.4 µM), for inactives: at the highest dose activity change, negative = inhibition, usual class: inhibitors; 0.092% of 330,000 active;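 further: potency means the concentration at half of the fitted maximal effect; 0% = full enzyme activity and -100% = no enzyme basal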
GLA inh pH 4.5: blocks human alpha-galactosidase A at pH 4.5 | purified enzyme, 4-MU-alpha-Gal fluorescence, pH 4.5 | P06280 | AID 1467 | activity change, negative = inhibition, % at 105 µM | 230,000 tested, under 10 active;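 further: 0% = full activity with enzyme and -100% = basal without enzyme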
GAA inhib: alpha-glucosidase (human) inhibition. P10253. purified human GAA, 4-MU-alpha-glucoside fluorescence. Potency, µM (doses to about 76.9 µM), inactives show at the top dose activity change, negative = inhibition, most hits filed as inhibitors. 0.005% of 200,000 active. AID 1466;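 further: potency means the concentration at half of the fitted maximal effect; plate controls were uninhibited enzyme wells for no effect and no-enzyme background for full effect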
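Fluorescence at Ex 365/Em 440 nm from 4-methylumbelliferone reported enzyme activity after 20 min at room temperature. Reactions used 4 nM enzyme and 400 uM substrate at pH 5.0; curves fitted with the Hill equation.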
Starred values were filed as active, the others as inactive; ? = inconclusive; . = no result given; [ ] = dose if it differs, or a comment. The call rests on the fitted dose curve; in most records, active means well fitted curve in the direction sought with a large enough effect; inconclusive means small, poorly fitted or top-dose-only effect, or another doubt; inactive means no such curve, though single readings can be large; an effect the other way counts as inactive or inconclusive.

SMILES	aGlu spleen mod	GAA glycogen	aGal spleen mod	N370S GC mod	GLA inh pH 4.5	GAA inhib
COc1cc(CNc2ccc3[nH]c(=O)[nH]c3c2)cc(Cl)c1OCc1ccccc1F	.	-29.3%[76.3 µM]	.	.	.	.
COC(=O)c1c(NC(=O)CCCOc2ccc(C)cc2)sc2c1C(C(=O)OC)CC2 (configuration not stated)	.	2.8%[76.3 µM]	.	.	.	.
COc1cccc2sc(NNC(=O)C3COc4ccccc4O3)nc12 (configuration not stated)	-6.1%	-17.1%	-4.9%	22.6%	-2.8	-1.4%
CC1(C(=O)O)Sc2[nH]c(=O)sc2C2c3ccccc3OC(=O)C21 (configuration not stated)	5.5%	25.1µM*	6.4%	-7.7%	1.9	0.9%
Cc1cccc(-c2nc(Nc3ccc(N4CCOCC4)cc3)c3ccccc3n2)c1	-3.1%	-5.4%	-2.6%	2.82µM*	-8.1	-11.0%
O=[N+]([O-])c1ccc(N/N=C/c2c[nH]c3ccccc23)cc1	-20.1%	17.8µM*	-11.6%	.	-0.8	3.7%
N#Cc1nc(Cc2ccccc2)oc1NCc1ccccc1	-4.8%	50.1µM*	-2.2%	7.5%	-7.5	-4.2%
CNNC(=S)Nc1cccc(C(F)(F)F)c1	-0.5%	-29.4%	4.2%	11.0%	-9.6	-1.4%
Cc1c(C2=CCN(S(=O)(=O)c3ccc(CC(C)C)cc3)CC2)c2ccccc2n1CC(=O)N1CCCC1	.	-16.2%[76.3 µM]	.	.	.	.
COc1cccc(-c2nc(NCc3ccccc3OC)c3ccccc3n2)c1	2.3%	.	0.9%	14.1µM*	.	.
C=C(C)/C=N/NC(=S)Nc1ccc(S(=O)(=O)N2CCOCC2)cc1	12.4%	25.1µM*	3.4%	-6.9%	-2.4	.
Cc1nn(-c2ccc(Cl)cc2)c2nc(-c3cccnc3)cc(C(F)(F)F)c12	.	17.0%[76.3 µM]	.	.	.	.
CCOC(=O)C(C(C)=O)c1c(Br)c(O)c(O)c2c(C(=O)c3ccc(C)cc3)coc12 (configuration not stated)	-12.6%	31.6µM*	-3.2%	1.1%	3.0	-9.5%
O=C(O)C1OC(Oc2cc3oc(-c4ccccc4)cc(=O)c3c(O)c2O)C(O)C(O)C1O (configuration not stated)	-4.4%	6.31µM*	-2.3%	22.1%	2.4	2.4%[15.4 µM]
Cc1c(C(=O)NCCN2CCOCC2)oc2ccc(S(=O)(=O)N3CCCCCC3)cc12	-3.4%	2.6%	-12.2%	15.8µM*	-5.2	?
COC(=O)c1ccc(O)c(Sc2cc(C(=O)OC)ccc2O)c1	-12.8%	-15.8%	0.7%	0.1%	-4.5	-6.6%
C/C(=N\N1CCN(C2c3ccccc3-c3ccccc32)CC1)c1ccncc1	4.8%	28.2µM*	-12.1%	1.0%	3.2	?
C=C(C)Cn1c(=O)c2c(nc3n2CCN3c2ccc(F)cc2)n(C)c1=O	.	2.6%[76.3 µM]	.	.	.	.
CCOC(=O)Nc1ccc2c(c1)Nc1ccccc1S2	2.2%	14µM*	-0.4%	-4.7%	-8.2	-9.6%
O=C1CC(Nc2ccc(N3CCOCC3)cc2)C(=O)N1c1ccccc1F (configuration not stated)	0.3%	25.1µM*	0.6%	-4.1%	-8.5	-0.2%
CC(=O)c1ccc(N2CCN(c3ccc(C(N)=O)cc3[N+](=O)[O-])CC2)cc1	3.6%	-3.3%	13.0%	-16.1%	-2.2	5.6%
Cc1ccc(-n2c(CNc3cccc(Cl)c3)n[nH]c2=S)cc1	-2.4%	28.2µM*	-1.7%	2.2%	9.6	-3.4%
COc1cccc(-c2nc(NCc3ccccc3)c3ccccc3n2)c1	-4.5%	.	15.3%	-5.1%	.	.
CCOc1ccc(NC(=S)NNC(=O)c2ccc(Br)cc2)cc1	1.4%	39.8µM*	-1.2%	-11.8%	2.6	-4.8%
CCCCC(=O)NC(Nc1sc2c(c1C(N)=O)CCCC2)(C(=O)OCC)C(F)(F)F (configuration not stated)	-1.1%	?	0.2%	1.6%	-16.2	-3.8%
SMILES	aGlu spleen mod	GAA glycogen	aGal spleen mod	N370S GC mod	GLA inh pH 4.5	GAA inhib
COc1ccc(CNc2nc(-c3ccoc3)nc3ccccc23)c(OC)c1	-1.0%	.	-9.2%	14.1µM*	-7.0	.
C=CCn1c(SCC(=O)NC2CCCC2)nc2scc(-c3ccco3)c2c1=O	-7.2%	2.0%	-7.5%	12.6µM*	3.4	-6.7%
O=[N+]([O-])c1ccccc1NC(=S)N/N=C/c1ccc(O)c(O)c1	-5.7%	3.55µM*	-9.3%	-10.9%	3.1	-7.3%
Cc1cccc(N(CC(O)Cn2c3ccccc3c3ccccc32)S(=O)(=O)c2ccc(F)cc2)c1 (configuration not stated)	.	4.4%[76.3 µM]	.	.	.	.
COc1ccc(-n2c(=O)c3ccc(C(=O)NCc4ccc(C)cc4)cc3n(CC(=O)Nc3ccc(F)cc3)c2=O)cc1	.	-25.9%[76.3 µM]	.	.	.	.
Cc1ccc2nc(-c3ccc(C)o3)c(Nc3ccc4c(c3)OCCO4)n2c1	.	6.31µM*	.	.	.	.
O=C1NN(c2ccc(Cl)c(Cl)c2)C(=O)/C1=C/c1cccc(OC(=O)c2cccs2)c1	-8.9%	-20.8%	-1.5%	7.4%	0.7	-2.3%
CCCCCCC1(C)NC(=S)N(c2ccccc2)N1 (configuration not stated)	-6.3%	?	-7.9%	8.8%	3.6	-4.0%
COc1cccc(NC(=S)NNC(=O)C(C)n2nc(C)c([N+](=O)[O-])c2C)c1 (configuration not stated)	8.5%	10µM*	14.6%	15.1%	2.7	0.3%
CC1CCC(NC(=O)Nc2cccs2)CC1 (configuration not stated)	-6.6%	15.8µM*	-0.4%	1.8%	0.7	-7.7%
CCN1CCN(C(=S)c2ccc(-c3ccccc3)cc2)CC1	7.3%	-13.7%	1.8%	11.2µM*	-6.6	1.3%
Oc1ccc(C(c2nnnn2C2CCCCC2)N2CCOCC2)cc1 (configuration not stated)	-6.2%	-4.8%	-2.8%	-18.8%	5.8	8.0%
Cc1cccnc1Nc1nc(-c2ccc(O)c(O)c2)cs1	-1.0%	7.08µM*	0.2%	-13.8%	0.0	?
Cc1ccc(C(=O)NC(=S)NNC(=O)CC#N)cc1	6.6%	11.1µM*	5.9%	-2.4%	-0.3	?
CCC(C)(C)n1nnnc1C(c1ccc2ncccc2c1)N1CCN(c2nc3ccccc3s2)CC1 (configuration not stated)	-11.6%	-1.0%	-8.9%	-0.5%	-13.2	?
Cc1cc(C)cc(N(CC(=O)Nc2cc(C)ccc2C)S(=O)(=O)c2c(C)[nH]c(=O)[nH]c2=O)c1	.	.	.	8.91µM*	.	.
CNc1ccc(O)cc1	7.9%	.	-4.5%	?	.	.
COc1ccc(-n2c(=O)c3c4c(sc3n(Cc3cccc(F)c3)c2=O)CN(C(C)=O)CC4)c(OC)c1	7.0%	-1.0%	3.8%	-19.4%	-2.1	7.0%
CC(C)CCOc1ccc(C2N=C(N)Nc3nc4ccccc4n32)cc1 (configuration not stated)	.	-7.7%[76.3 µM]	.	.	.	.
Cc1ccc(C(C)C)c(OCc2ccc(C(=O)Nc3ccc(S(N)(=O)=O)cc3C)o2)c1	.	-16.4%[76.3 µM]	.	.	.	.
